The results in this text go back to the supplement of paper PMC6555819.

The assay concerns VDR:RXRa (NR concentration 270 nM, RXRa partner concentration 90 nM). Put plainly: PBM binding z-score (relative to random genomic background probes); higher = stronger binding; sequences stand for … in GC…GCGATTGACAGCGTAGAATGAAGG
As for the experimental part:
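Protein-binding microarray (Agilent 4x180K custom design, double-stranded 60-nt probes: 5' GC cap, 34-nt variable region, 24-nt constant primer region; full probe sequence given). Purified or IVT nuclear receptor:RXRα heterodimers (3:1 NR:RXRα, mostly 270:90 nM) or homodimers were incubated for 1 h in PBS with 2% milk and no ligand, then detected with Alexa488 antibodies. Fluorescence from o1-orientation probes (~5 replicates averaged) was converted to z-scores against 500 random hg19 background probes. Variable regions are seed direct-repeat (DR0–DR5) sites, all their single-nucleotide variants and half-site ablations.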
Consider TCATATATGTAAAAGGTGAAAGTCGGTGTGGTAA, for which the PBM binding z-score came out at 1.24.

Turning to ATATGTAGGTAAGCTGGGGTCATTCAGACTAGGC, the PBM binding z-score stood at 5.49.

For the sequence AGAATGAGGTTAAGATCAAGGAAACAGAATACAT, the PBM binding z-score is 1.09.

Sequence TTACCAGGGTGAAGGTCGTTGATCCCTCTGTAGA returned a PBM binding z-score of 1.65.

Take GGAACGAGGGCATTCGAGTTGACAGCATGGCGAT: the PBM binding z-score amounted to 3.41.

As to GCTTGTAGATCAGGGTTAAGAAAGACTAAGCTAA, the PBM binding z-score was 0.179.

Take TCTATTAGTTGAAGGGCAACCGACGAGTCCGTTT: the PBM binding z-score was determined as 1.09.

In turn, TTACCAAGGTGAGCTGAGGTTGTTGATCCAACTC returned a PBM binding z-score of 0.678.

GCTCGTTGGTCAGTAAAAGGTCACACACCGGTCG returned a PBM binding z-score of 4.26.

On to CGATCGAGGGCATGAGTTGATAGCAAATGCCGAT, for which the PBM binding z-score came out at 0.973.

For CTACCAAGCTGAACAAGGTCGTTGATTACTATTC, the PBM binding z-score was 1.51.

GCATACAGGTGAAACGCAGGTAACTCAGGGTGGC: the PBM binding z-score is -0.304.

For the sequence ACAGACAGATGATGAAGGTAACTCAGGCTATCAT, the PBM binding z-score came out at 0.0494.

Consider CAAACTAGGTCACGAAAGGTCAAAGACGAATGAC, for which the PBM binding z-score was 6.91.

As to ACAGACAGGTGATGAAGGTAACTCGGGCTATCAT, the PBM binding z-score stood at 0.101.

With CTACCAAGGTGGACAAGGTCGTTGATTACTATTC, the PBM binding z-score came out at 3.

Consider AGAATGAGGTTACCAAAGATTAGGGAAACGCTTG, for which the PBM binding z-score was found to be 1.05.

As to GGTGCTAGGTCAGGTTGGTCAGCTAACGGGTACG, the PBM binding z-score came to 1.25.

The sequence CCAACTAGGTCACCGGAAGGTCAAAGTCCGCATG showed a PBM binding z-score of 5.87.

For ATCTCTAGGTAACCAAGTTCAGTGAATGCCGAAC, the PBM binding z-score amounted to 4.23.

In turn, CCGACTGGGGAAAAGGTTACCATACTCAGTACGA displayed a PBM binding z-score of 0.397.

In turn, TCATATAGGTGAAGGTGAAAGTCGAACGATATGA came in with a PBM binding z-score of 0.278.

For CCTCGGAGGACAACAGCAGGTCAGAGCTGCCAGA, the PBM binding z-score came out at 0.333.

ATCTAAAGGTCGTGAGGTGAGTATACAGAAAGGC had a PBM binding z-score of 3.73.

Turning to ATCTCTATGTAACCAAGTTCAGTGAATGCCGAAC, the PBM binding z-score came out at 2.22.

For the sequence ACTTACGGGTCAACGAGGTTATAGTACGCGTATA, the PBM binding z-score worked out at 7.78.

Sequence TCTGCTAGGTCAACGGTGGTCAGCTAATCTGCTA showed a PBM binding z-score of 1.95.

On to TCGGCTAGGTCAACGATGGTCAGCTAATCTGCTA, for which the PBM binding z-score stood at 1.73.

CTCGAAATGTCGGTTGAGGTGAGTATACGGATAA gave a PBM binding z-score of -0.148.

Take CCTAGCAGGCCAATCAGGGTCACTCAAGGCTTGA: the PBM binding z-score was determined as 3.66.

Consider ATACCAACGTGATCGTGAGGTCGTTGATACTAAC, for which the PBM binding z-score came out at 1.8.

Sequence ATCTCTAGGCAAAGTTCAGTGAAAGATCGATAGA registered a PBM binding z-score of 1.06.

Sequence ACAGAGAGGTGATGAAGGTAACTCAGGCTATCAT registered a PBM binding z-score of 0.7.

Sequence ACTATTAGTTGACTTAGCGCAACCGATACGACGC displayed a PBM binding z-score of 0.0494.

With CCGACTGTGGCATAAGGTTACCATAAGCCAGCCC, the PBM binding z-score came to 0.153.

In the case of TCTTGTAGATCTAAGGTTAAGAAAGCCGAAGCCT, the PBM binding z-score stood at 0.651.

Sequence TCTTGTATATCAACAGGAGGTTAAGAAAGATCGA returned a PBM binding z-score of 1.28.

TCGACTAGGTTAGGGGCATTCAGAATGGCGTCGA yielded a PBM binding z-score of 0.465.

For the sequence AGAATGAGGTTATACGTAGTTCAGGGAAGAAAGT, the PBM binding z-score was 3.09.

For CCGACTGGGGCATAAGTTTACCATAAGCCAGCCC, the PBM binding z-score was -0.462.
